Source: PubChem
PLK1 PBD inh – qHTS for Inhibitors of PLK1-PDB (polo-like kinase 1 - polo-box domain): Primary Screen; AID 720504, 2013; Potency, µM, hits mostly inhibitors; hit rate 2.8% among 360,000; Serine/threonine-protein kinase PLK1 (Homo sapiens), P53350; Plk1 PBD binding of FITC phosphopeptide, fluorescence polarization; also: series mostly up to about 57 µM; nearly all actives have a fitted effect of over 65% in size
Target sequence (P53350 whole entry, looked up, the tested form may be a part): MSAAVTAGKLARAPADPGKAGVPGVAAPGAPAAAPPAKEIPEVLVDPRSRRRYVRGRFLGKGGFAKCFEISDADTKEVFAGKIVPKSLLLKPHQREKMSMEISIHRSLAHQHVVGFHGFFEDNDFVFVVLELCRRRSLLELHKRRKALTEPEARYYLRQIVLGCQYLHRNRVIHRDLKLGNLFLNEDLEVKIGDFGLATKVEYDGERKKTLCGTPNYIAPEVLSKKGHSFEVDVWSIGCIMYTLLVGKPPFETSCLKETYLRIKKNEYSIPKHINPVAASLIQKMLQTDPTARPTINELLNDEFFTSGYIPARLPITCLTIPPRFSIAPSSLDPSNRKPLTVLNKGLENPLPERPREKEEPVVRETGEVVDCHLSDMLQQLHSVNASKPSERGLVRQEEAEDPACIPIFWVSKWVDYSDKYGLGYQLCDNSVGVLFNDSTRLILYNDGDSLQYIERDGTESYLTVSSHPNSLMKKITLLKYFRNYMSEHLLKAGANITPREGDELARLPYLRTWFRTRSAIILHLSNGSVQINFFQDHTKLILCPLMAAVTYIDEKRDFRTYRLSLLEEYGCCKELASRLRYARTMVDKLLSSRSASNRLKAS
JMJD2A Tudor inh – qHTS Assay for Inhibitors of JMJD2A-Tudor Domain. AlphaScreen JMJD2A-Tudor / H3K4me3 peptide binding. hit rate 4.4% among 390,000. Lysine-specific demethylase 4A (Homo sapiens), O75164. Potency, µM (top dose mostly 114 µM), hits mostly inhibitors; also: nearly all actives have a fitted effect of over 50% in size
VDR inhibitor – Inhibitors of the vitamin D receptor (VDR): qHTS | hit rate 0.93% among 400,000 | Potency, µM, most hits filed as inhibitors | Vitamin D3 receptor (Homo sapiens), P11473 | VDR-SRC2-3 peptide fluorescence polarization, 2 h | AID 504847, 2011
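Compounds are added to VDR with labelled SRC2-3 coactivator peptide and held 2 h at room temperature. Inhibition of the VDR–peptide interaction is then read as a change in fluorescence polarization.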
BAZ2B inh – qHTS Assay for Inhibitors of BAZ2B; hit rate 4.4% among 360,000; Potency, µM (top dose mostly 114 µM), most hits filed as inhibitors; AlphaScreen BAZ2B-H3K14Ac peptide displacement; AID 504333, 2011; also: nearly all actives have a fitted effect of over 60% in size
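AlphaScreen displacement: compounds (up to 110uM) incubated 30 min at room temperature with a preformed 50 nM BAZ2B/50 nM biotinylated H3K14Ac peptide complex in PBS pH 7.4 with Tween-20. Donor and acceptor beads at 10 ug/mL final added, 20 min light-protected before reading.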
HP1b chromo inh – HTS for Inhibitors of HP1-beta Chromodomain Interactions with Methylated Histone Tails; Potency, µM (titrated, usually from 114 µM), usual class: inhibitors; hit rate 0.56% among 390,000; Chromobox protein homolog 1 (Homo sapiens), P83916; AlphaScreen HP1-beta / biotin-H3K9me3 peptide binding; also: nearly all actives have a fitted effect of over 70% in size
Target sequence (P83916 whole entry, looked up): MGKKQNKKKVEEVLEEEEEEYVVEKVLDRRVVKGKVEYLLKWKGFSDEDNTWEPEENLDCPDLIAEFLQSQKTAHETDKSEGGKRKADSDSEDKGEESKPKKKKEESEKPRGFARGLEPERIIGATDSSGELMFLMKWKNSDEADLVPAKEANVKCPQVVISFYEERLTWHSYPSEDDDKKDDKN
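Compound inhibition of the preformed complex between 50 nM HP1-beta and 50 nM biotinylated H3K9me3 peptide was read by AlphaScreen. Buffer was PBS pH 7.4 with 0.01% Tween-20. Incubations ran 30 min at room temperature, with 10 ug/mL donor/acceptor beads.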
L3MBTL1 inh – qHTS Assay for the Inhibitors of L3MBTL1; Lethal(3)malignant brain tumor-like protein 1 (Homo sapiens), Q9Y468; AlphaScreen L3MBTL1–H3K9me1 peptide binding; Potency, µM (titrated, usually from 57.1 µM), usual class: inhibitors; hit rate 0.66% among 230,000; AID 485360, 2010; also: nearly all actives have a fitted effect of over 60% in size
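Read-out is AlphaScreen signal from streptavidin donor and nickel chelate acceptor beads (10 ug/mL final each) bridging L3MBTL1 (50 nM) and biotinylated K9-monomethylated H3(1-15) peptide (75 nM), after 30 min compound exposure at room temperature.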
Large screens that a line does not name were inactive. Only some compounds are listed: those with a hit (about 6.9% of all), similar ones and a draw of the others. Calls follow the shape of the dose curve; as a rule, active = well fitted curve in the direction sought with a large enough effect; inconclusive = small, poorly fitted or top-dose-only effect, or another doubt; inactive = no such curve, though single readings can be large; an effect the other way counts as inactive or inconclusive.

OC1(c2ccccc2Cl)NN=C2CCCCCN21 (stereo not drawn)	JMJD2A Tudor inh 5.6µM
CC(=O)NC1C(OCc2ccccc2)OC(CO)C(OC(C)=O)C1OC(C)=O (stereo not drawn)	none
COc1ccc(/C=N/n2c(-c3n[nH]c4c3CCC4)n[nH]c2=S)cc1OC	JMJD2A Tudor inh 1.4µM
Oc1cc2ccccc2cc1-c1n[nH]c(=S)o1	PLK1 PBD inh 12µM, VDR inhibitor inconclusive, BAZ2B inh inconclusive
Cc1cc(/C=C2\C(=N)N3C(SCc4ccccc4)=NSC3=NC2=O)c(C)n1Cc1ccccc1	none (no result: L3MBTL1 inh)
Cc1ccc(Nc2nc(N)c([N+](=O)[O-])c(N3CCC(C)CC3)n2)cc1C	JMJD2A Tudor inh 56µM, BAZ2B inh 25µM, HP1b chromo inh inconclusive
COc1cc(-c2n[nH]c(=S)n2-c2cc(C(F)(F)F)ccc2Cl)cc(OC)c1OC	none
O=C(/C=C/c1ccccc1)Oc1cccc2cccnc12	BAZ2B inh 45µM
C=CCn1c(N)c(C(=O)NCCC2=CCCCC2)sc1=S	PLK1 PBD inh 7.5µM, JMJD2A Tudor inh inconclusive, VDR inhibitor inconclusive, BAZ2B inh 40µM, HP1b chromo inh inconclusive
COc1cc(/C=N/N2CCN(Cc3ccc(Cl)cc3)CC2)cc(Br)c1O	JMJD2A Tudor inh 45µM, BAZ2B inh 50µM
CC(=O)Nc1ccc(/C=N/Nc2nc3ccccc3[nH]2)cc1	none
CN1C(=O)/C(=C/c2ccccc2OCc2ccc(C(=O)O)cc2)NC1=S	JMJD2A Tudor inh inconclusive, BAZ2B inh inconclusive
CN(C)CC1CCCCC1OC(=O)c1ccc(S(=O)(=O)N(C)c2ccccc2)cc1 (stereo not drawn)	none (no result: L3MBTL1 inh)
C=CCn1c(SCC(=O)Nc2ccc3c(c2)OCCO3)nnc1-c1ccccn1	JMJD2A Tudor inh 89µM, BAZ2B inh inconclusive
COc1cccc2cc(C(=O)C3=C(O)C(=O)N(CCN4CCOCC4)C3c3ccc(C(C)(C)C)cc3)oc12 (stereo not drawn)	JMJD2A Tudor inh 56µM (no result: L3MBTL1 inh)
CN(C)CCOCCOc1ccc(Cl)cc1C(C)(C)C	JMJD2A Tudor inh 3.2µM, BAZ2B inh 50µM, HP1b chromo inh inconclusive
CCn1c(-c2ccc3ncccc3c2)n[nH]c1=S	JMJD2A Tudor inh 5µM
COc1ccc(CNC[C@H]2O[C@@H](n3ccc(=O)[nH]c3=O)[C@H](O)[C@@H]2O)cc1	none (no result: JMJD2A Tudor inh, VDR inhibitor, BAZ2B inh, HP1b chromo inh, L3MBTL1 inh)
CN(C)c1ccc(N=Cc2nc(-c3ccccc3)oc2O)cc1	PLK1 PBD inh 13µM
CCS(=O)(=O)N1CCC(C(=O)NCc2cccnc2)CC1	none
COc1ccc2nc(N=Nc3ccc(N(C)C)cc3)sc2c1	JMJD2A Tudor inh inconclusive, BAZ2B inh inconclusive, L3MBTL1 inh inconclusive
Cc1ccc(S(=O)(=O)NCCCC(=O)N2CCC(C)CC2)cc1	none
COc1ccc(C2CC3(CC(C)(C)NC(SC)=N3)Oc3cc(O)cc(C)c32)cc1 (stereo not drawn)	JMJD2A Tudor inh 79µM
CCn1c(=O)c2cc(C(=O)Nc3cccc(C(F)(F)F)c3)sc2c2ccccc21	none (no result: PLK1 PBD inh, L3MBTL1 inh)
CCNc1ccc(Br)cc(C(=O)/C=C/c2ccccc2Cl)c1=O	PLK1 PBD inh inconclusive, JMJD2A Tudor inh 45µM, VDR inhibitor 28µM (no result: BAZ2B inh, L3MBTL1 inh)
O=S(=O)(c1ccccc1)N1N=C(c2cccs2)CC1c1cccc(O)c1 (stereo not drawn)	BAZ2B inh inconclusive (no result: L3MBTL1 inh)
COc1ccc(CNC(=O)COC(=O)CCn2c(C)csc2=O)cc1OC	none
Cc1nnc(NC2=NCCC2)o1	BAZ2B inh 79µM
CCn1c(N)c(C(N)=O)sc1=S	PLK1 PBD inh 27µM
Cc1cc(N(CCO)CCO)ccc1C(c1ccc(N(CCO)CCO)cc1C)c1ccccc1Cl	JMJD2A Tudor inh 28µM, BAZ2B inh 45µM, HP1b chromo inh inconclusive
C=CCn1c(=O)c2c(nc3n2CC(C)CN3CCc2ccccc2)n(C)c1=O (stereo not drawn)	BAZ2B inh inconclusive (no result: L3MBTL1 inh)
O=C(CS(=O)(=O)c1ccccc1)c1cc2cc(F)ccc2oc1=O	PLK1 PBD inh 15µM (no result: L3MBTL1 inh)
c1ccc(CSc2ccc(-c3ccco3)nn2)cc1	none
O=C(CSCn1nnc2c(=O)[nH]c(Cc3ccc(F)cc3)nc21)Nc1cccc(C(F)(F)F)c1	none (no result: PLK1 PBD inh, L3MBTL1 inh)
Cc1ccc2[nH]c(=O)c(CN(Cc3cccnc3)Cc3nnnn3CC3CCCO3)cc2c1 (stereo not drawn)	none (no result: L3MBTL1 inh)
OC(CNCc1ccncc1)c1ccccc1 (stereo not drawn)	PLK1 PBD inh 27µM, JMJD2A Tudor inh inconclusive
CCN(CC)c1ccc(NC(=S)NC(=O)C2CCC2)cc1	JMJD2A Tudor inh 44.7µM, BAZ2B inh 22.4µM, HP1b chromo inh inconclusive (no result: L3MBTL1 inh)
[N-]=[N+]=CC(=O)c1ccnc(C(=O)C=[N+]=[N-])c1	PLK1 PBD inh 27µM, BAZ2B inh inconclusive (no result: L3MBTL1 inh)
CCc1nc(SCC(=O)Nc2ccc(N(C)C)cc2)n[nH]1	none
Cc1c(OCC(=O)NCCCn2ccnc2)ccc2c3c(c(=O)oc12)CCC3	none (no result: L3MBTL1 inh)
O=C(NCc1cccnc1)C1CC(c2ccccc2Cl)=NO1 (stereo not drawn)	PLK1 PBD inh 27µM
O=C(O)c1ccc(CCCc2ccccc2)cc1	none (no result: BAZ2B inh, L3MBTL1 inh)
COc1ccccc1/C=C/C=N/n1c(-c2cc(-c3ccccc3)n[nH]2)n[nH]c1=S	JMJD2A Tudor inh inconclusive
